Test results: PubChem BioAssay (EPA / NIEHS)
Calls of active or inactive are those of the source. Rule for the calls: active = hit-call score of the fitted dose curve at least 0.9, where 1 is the maximum; inactive = score below 0.9.

Legend:
[1] = read-out: Tissue Factor, F3 (gene 2152); test: BSK_CASM3C_TissueFactor: BioMAP Diversity Plus: CASM3C Assay for Tissue Factor Biomarker Activity (AID 2283052); conditions: primary human coronary artery smooth muscle cells; actives raise or lower the signal;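 note: cell surface tissue factor protein level read by ELISA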
[2] = read-out: Interferon-gamma inducible Protein 10 (IP10), CXCL10 (gene 3627); test: BSK_hDFCGF_IP10: BioMAP Diversity Plus: hDFCGF Assay for Interferon-gamma inducible Protein 10 (IP10) Biomarker Activity (AID 2283053); conditions: primary human foreskin fibroblasts; actives raise or lower the signal
Procedure, shortened: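 ELISA quantification of IP-10 after a 24 h chemical exposure of human dermal foreskin fibroblast primary cultures. Both increases and decreases versus DMSO fitted.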

[3] = read-out: Urokinase-type plasminogen activator receptor (uPAR), PLAUR (gene 5329); test: BSK_CASM3C_uPAR: BioMAP Diversity Plus: CASM3C Assay for Urokinase-type plasminogen activator receptor (uPAR) Biomarker Activity (AID 2283054); conditions: primary human coronary artery smooth muscle cells; actives raise or lower the signal;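 note: cell-surface uPAR protein level quantified by ELISA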
[4] = read-out: Vascular cell adhesion molecule 1 (VCAM1), VCAM1 (gene 7412); test: BSK_CASM3C_VCAM1: BioMAP Diversity Plus: CASM3C Assay for Vascular cell adhesion molecule 1 (VCAM1) Biomarker Activity (AID 2283055); conditions: primary human coronary artery smooth muscle cells; actives raise or lower the signal;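 note: VCAM-1 protein level quantified by ELISA on the cells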
[5] = read-out: Collagen III, COL3A1 (gene 1281); test: BSK_hDFCGF_CollagenIII: BioMAP Diversity Plus: hDFCGF Assay for Collagen III Biomarker Activity (AID 2283056); conditions: primary human foreskin fibroblasts; actives raise or lower the signal
Procedure, shortened: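 Human foreskin fibroblast primary cultures sampled 24 h after dosing; Collagen III quantified by ELISA. Signal fitted bidirectionally against DMSO baseline.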

[6] = read-out: Epidermal growth factor receptor (EGFR), EGFR (gene 1956); test: BSK_hDFCGF_EGFR: BioMAP Diversity Plus: hDFCGF Assay for Epidermal growth factor receptor (EGFR) Biomarker Activity (AID 2283057); conditions: primary human foreskin fibroblasts; actives raise or lower the signal
Procedure, shortened: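 EGFR levels by ELISA in human dermal fibroblast cultures, 24 h post-treatment, fitted bidirectionally versus DMSO. Parallel wells stained with sulforhodamine B to detect overt cytotoxicity.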

[7] = read-out: Interleukin-8 (IL8), CXCL8 (gene 3576); test: BSK_hDFCGF_IL8: BioMAP Diversity Plus: hDFCGF Assay for Interleukin-8 (IL8) Biomarker Activity (AID 2283058); conditions: primary human foreskin fibroblasts; actives raise or lower the signal
Procedure, shortened: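 Primary human foreskin fibroblasts (hDFCGF system) dosed with chemical; IL-8 measured by ELISA 24 hours later. Bidirectional curve fitting relative to DMSO baseline; cytotoxicity tracked in parallel cultures by SRB total protein staining.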

[8] = BSK_hDFCGF_Proliferation: Cell Proliferation Assessment in the BioMAP Diversity Plus: hDFCGF Assay (AID 2283059); conditions: primary human foreskin fibroblasts;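 note: curves fitted for both rise and fall of signal versus DMSO baseline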
Procedure, shortened: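 Steps: dose primary human dermal fibroblasts (foreskin); […] fix in 10% TCA; stain with 0.1% SRB; read 560 nm; fit gain or loss of signal against DMSO.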

[9] = read-out: Macrophage colony-stimulating factor (MCSF), CSF1 (gene 1435); test: BSK_hDFCGF_MCSF: BioMAP Diversity Plus: hDFCGF Assay for Macrophage colony-stimulating factor (MCSF) Biomarker Activity (AID 2283060); conditions: primary human foreskin fibroblasts; actives raise or lower the signal
Procedure, shortened: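 Human foreskin fibroblast primary cultures; M-CSF measured by ELISA 24 hours after chemical dosing. Bidirectional fitting relative to DMSO, with overt cytotoxicity tracked by parallel SRB total-protein staining (0.1% SRB, 10% TCA fixation, 560 nm).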

[10] = BSK_hDFCGF_SRB: Viability Assessment in the BioMAP Diversity Plus: hDFCGF Assay (AID 2283061); conditions: primary human foreskin fibroblasts;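 note: cells exposed to compound for 24 h before the read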
Procedure, shortened: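 Human foreskin fibroblasts in 96-well plates were treated 24 h. Total protein was measured by 0.1% SRB staining after 10% TCA fixation, read at 560 nm. Data were fitted bidirectionally against DMSO.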

[11] = read-out: TIMP metallopeptidase inhibitor 1 (TIMP1), TIMP1 (gene 7076); test: BSK_hDFCGF_TIMP1: BioMAP Diversity Plus: hDFCGF Assay for TIMP metallopeptidase inhibitor 1 (TIMP1) Biomarker Activity (AID 2283062); conditions: primary human foreskin fibroblasts; actives raise or lower the signal
Procedure, shortened: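 Human foreskin fibroblast primary cultures dosed for 24 h; secreted/surface TIMP-1 quantified by ELISA. Bidirectional curve fitting against DMSO baseline; cytotoxicity tracked in parallel cultures by SRB total-protein staining.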

[12] = read-out: Monokine induced gamma interferon (MIG), CXCL9 (gene 4283); test: BSK_hDFCGF_MIG: BioMAP Diversity Plus: hDFCGF Assay for Monokine induced gamma interferon (MIG) Biomarker Activity (AID 2283063); conditions: primary human foreskin fibroblasts; actives raise or lower the signal
Procedure, shortened: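 MIG/CXCL9 measured by ELISA 24 h after dosing primary human skin fibroblasts. Activity fitted in both directions against DMSO controls. Cytotoxicity was checked in parallel cultures by SRB staining read at 560 nm.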

[13] = read-out: Matrix Metallopeptidase 1 (MMP1), MMP1 (gene 4312); test: BSK_hDFCGF_MMP1: BioMAP Diversity Plus: hDFCGF Assay for Matrix Metallopeptidase 1 (MMP1) Biomarker Activity (AID 2283064); conditions: primary human foreskin fibroblasts; actives raise or lower the signal
Procedure, shortened: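 Human foreskin fibroblasts exposed to chemical for 24 h; MMP1 detected by ELISA, with DMSO as baseline for bidirectional fitting.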

[14] = read-out: Plasminogen activator inhibitor-1 (PAI1), SERPINE1 (gene 5054); test: BSK_hDFCGF_PAI1: BioMAP Diversity Plus: hDFCGF Assay for Plasminogen activator inhibitor-1 (PAI1) Biomarker Activity (AID 2283066); conditions: primary human foreskin fibroblasts; actives raise or lower the signal
Procedure, shortened: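 PAI-1 levels in human dermal foreskin fibroblasts were quantified by ELISA 24 h after dosing, with gain or loss analysed against DMSO. Overt cytotoxicity was checked by sulforhodamine B total-protein staining in parallel cultures.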

[15] = read-out: Intercellular Adhesion Molecule 1 (ICAM1), ICAM1 (gene 3383); test: BSK_KF3CT_ICAM1: BioMAP Diversity Plus: KF3CT Assay for Intercellular Adhesion Molecule 1 (ICAM1) Biomarker Activity (AID 2283067); conditions: primary human keratinocytes with fibroblasts; actives raise or lower the signal
Procedure, shortened: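 Human keratinocyte–foreskin fibroblast co-culture was treated for 24 h. Cell-surface ICAM-1 was quantified by ELISA, fitted bidirectionally relative to DMSO. Cytotoxicity was checked in parallel cultures by SRB total-protein staining.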

[16] = read-out: Interferon-gamma inducible Protein 10 (IP10), CXCL10 (gene 3627); test: BSK_KF3CT_IP10: BioMAP Diversity Plus: KF3CT Assay for Interferon-gamma inducible Protein 10 (IP10) Biomarker Activity (AID 2283068); conditions: primary human keratinocytes with fibroblasts; actives raise or lower the signal
Procedure, shortened: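 KF3CT co-culture (keratinocytes + foreskin fibroblasts), 24 h compound, IP-10 by ELISA; bidirectional fit vs DMSO baseline.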

[17] = BSK_KF3CT_SRB: Viability Assessment in the BioMAP Diversity Plus: KF3CT Assay (AID 2283069); conditions: primary human keratinocytes with fibroblasts;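 note: read 24 h after compound addition; fitted for both signal gain and loss against DMSO baseline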
Procedure, shortened: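 Overt cytotoxicity is assessed as total protein by sulforhodamine B staining in parallel human skin co-cultures at 24 h after dosing. DMSO serves as negative control and baseline.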

[18] = read-out: Interleukin-1 alpha (IL1a), IL1A (gene 3552); test: BSK_KF3CT_IL1a: BioMAP Diversity Plus: KF3CT Assay for Interleukin-1 alpha (IL1a) Biomarker Activity (AID 2283070); conditions: primary human keratinocytes with fibroblasts; actives raise or lower the signal
Procedure, shortened: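 Readout is IL-1a level by ELISA, compared bidirectionally with DMSO as baseline. Cells: human keratinocytes co-cultured with foreskin fibroblasts, harvested 24 h post-dose.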

[19] = read-out: TIMP metallopeptidase inhibitor 2 (TIMP2), TIMP2 (gene 7077); test: BSK_KF3CT_TIMP2: BioMAP Diversity Plus: KF3CT Assay for TIMP metallopeptidase inhibitor 2 (TIMP2) Biomarker Activity (AID 2283071); conditions: primary human keratinocytes with fibroblasts; actives raise or lower the signal
Procedure, shortened: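 TIMP-2 measured by ELISA at 24 h in human keratinocyte/fibroblast primary co-cultures exposed to chemicals. Both increases and decreases were fitted against DMSO. Parallel cultures were stained with SRB for total protein as an overt-cytotoxicity check.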

[20] = read-out: Vascular cell adhesion molecule 1 (VCAM1), VCAM1 (gene 7412); test: BSK_hDFCGF_VCAM1: BioMAP Diversity Plus: hDFCGF Assay for Vascular cell adhesion molecule 1 (VCAM1) Biomarker Activity (AID 2283065); conditions: primary human foreskin fibroblasts; actives raise or lower the signal;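 for AC50: VCAM-1 protein level quantified by ELISA after 24 h chemical exposure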
Procedure, shortened: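 Human foreskin fibroblast primary cells dosed with chemical, VCAM-1 measured by ELISA at 24 h. Bidirectional curve fitting relative to DMSO as negative control/baseline.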

What does the source list for `Oc1ccc(Cc2ccc(O)cc2)cc1`?
outcome [1]: inactive; outcome [2]: inactive; outcome [3]: inactive; outcome [4]: inactive; outcome [5]: inactive; outcome [6]: inactive; outcome [7]: inactive; outcome [8]: inactive; outcome [9]: inactive; outcome [10]: inactive; outcome [11]: inactive; outcome [12]: inactive; outcome [13]: inactive; outcome [14]: inactive; outcome [15]: inactive; outcome [16]: inactive; outcome [17]: inactive; outcome [18]: inactive; outcome [19]: inactive

Which AC50 [1] does the source give for `Cc1cc(C(C)(C)c2ccc(O)c(C)c2)ccc1O` here?
Its AC50 is 8.57 µM (active).

And the outcome [2]?
The outcome was “inactive”.

And the AC50 [3]?
The AC50 was 17.1 µM (active).

What about the AC50 [4] of the same compound?
Its AC50 is 13.9 µM (active).

And the AC50 [5]?
Its AC50 is 15.6 µM (active).

What about the outcome [6] of the same compound?
The outcome was “inactive”.

What about the outcome [7] of the same compound?
The outcome was “inactive”.

What about the AC50 [8] of the same compound?
The AC50 was 13.9 µM (active).

And the AC50 [9]?
Its AC50 is 15.3 µM (active).

What about the AC50 [10] of the same compound?
The AC50 was 16.1 µM (active).

And the outcome [11]?
The outcome was “inactive”.

And the outcome [12]?
The outcome was “inactive”.

And the outcome [13]?
The outcome was “inactive”.

And the outcome [14]?
Its outcome is “inactive”.

And the outcome [16]?
Its outcome is “inactive”.

And the outcome [18]?
The outcome was “inactive”.

Which outcome [1] does the source give for `COc1ccccc1N` here?
The outcome was “inactive”.

What about the outcome [2] of the same compound?
The outcome was “inactive”.

What about the outcome [3] of the same compound?
The outcome was “inactive”.

What about the outcome [4] of the same compound?
The outcome was “inactive”.

And the outcome [5]?
Its outcome is “inactive”.

And the outcome [6]?
The outcome was “inactive”.

What about the outcome [7] of the same compound?
The outcome was “inactive”.

And the outcome [8]?
The outcome was “inactive”.

What about the outcome [9] of the same compound?
Its outcome is “inactive”.

And the outcome [10]?
The outcome was “inactive”.

And the outcome [11]?
The outcome was “inactive”.

And the outcome [12]?
Its outcome is “inactive”.

What about the outcome [13] of the same compound?
The outcome was “inactive”.

What about the outcome [14] of the same compound?
Its outcome is “inactive”.

What about the outcome [16] of the same compound?
Its outcome is “inactive”.

What about the outcome [18] of the same compound?
Its outcome is “inactive”.

Which results are given for `Oc1cccc(-c2ccccc2)c1`?
AC50 [1]: 20 µM (active); outcome [2]: inactive; outcome [3]: inactive; AC50 [4]: 31.7 µM (active); AC50 [5]: 30 µM (active); outcome [6]: inactive; outcome [7]: inactive; AC50 [8]: 35.3 µM (active); AC50 [9]: 33.7 µM (active); AC50 [10]: 30.7 µM (active); outcome [11]: inactive; outcome [12]: inactive; outcome [13]: inactive; outcome [14]: inactive; outcome [16]: inactive; AC50 [18]: 20 µM (active); AC50 [19]: 35 µM (active)

Which results are given for `CCOP(=S)(OCC)OP(=S)(OCC)OCC`?
outcome [1]: inactive; AC50 [2]: 29.6 µM (active); outcome [3]: inactive; AC50 [4]: 20 µM (active); outcome [5]: inactive; outcome [6]: inactive; outcome [7]: inactive; AC50 [8]: 23.2 µM (active); outcome [9]: inactive; outcome [10]: inactive; outcome [11]: inactive; outcome [12]: inactive; outcome [13]: inactive; outcome [14]: inactive; outcome [15]: inactive; outcome [16]: inactive; outcome [17]: inactive; outcome [18]: inactive

Which AC50 [1] does the source give for `C#CCOC(=O)/C=C(C)/C=C/CC(C)CCCC(C)C` (stereo unspecified) here?
Its AC50 is 4.03 µM (active).

What about the outcome [2] of the same compound?
Its outcome is “inactive”.

What about the outcome [3] of the same compound?
The outcome was “inactive”.

What about the outcome [4] of the same compound?
The outcome was “inactive”.

And the AC50 [5]?
The AC50 was 12.6 µM (active).

And the outcome [6]?
The outcome was “inactive”.

And the outcome [7]?
The outcome was “inactive”.

And the outcome [8]?
The outcome was “inactive”.

And the AC50 [9]?
The AC50 was 10 µM (active).

And the outcome [10]?
The outcome was “inactive”.

And the outcome [11]?
The outcome was “inactive”.

What about the outcome [12] of the same compound?
The outcome was “inactive”.

And the outcome [13]?
The outcome was “inactive”.

What about the AC50 [20] of the same compound?
Its AC50 is 5.7 µM (active).

What about the AC50 [14] of the same compound?
Its AC50 is 11.6 µM (active).

And the outcome [16]?
The outcome was “inactive”.

What about the outcome [18] of the same compound?
Its outcome is “inactive”.

Which results are given for `CCOP(=S)(OCC)SCS(=O)(=O)C(C)(C)C`?
outcome [1]: inactive; outcome [2]: inactive; outcome [3]: inactive; outcome [4]: inactive; outcome [5]: inactive; outcome [6]: inactive; outcome [7]: inactive; outcome [8]: inactive; outcome [9]: inactive; outcome [10]: inactive; outcome [11]: inactive; outcome [12]: inactive; outcome [13]: inactive; outcome [20]: inactive; outcome [14]: inactive; outcome [16]: inactive; outcome [17]: inactive; outcome [18]: inactive
